Measurements from PubChem BioAssay AID1159580 (chemical genetic matrix, 2015).
Values joined by “and” are separate entries in the source; they are usually repeats but may differ in a detail not shown here. Identical values can stand only once. Out of some 5,500 compounds screened, about 2,000 (36%) were called active. About 18% were inconclusive and are not listed. Rule as the data show it: active = normalized growth mostly below about 0.91 (no sharp cut-off); inconclusive = no clear call, values can overlap the other calls; inactive = mostly above about 0.92. The list shows a part of the results.

Experiment: chemical genetic growth profiling, strain panel (AID 1159580);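 also: tested at 20 µM; growth read once vehicle control cultures reached saturation at 30 °C; 1 = growth at the plate median or of vehicle wells; lower values mean less growth of the strain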
Settings: S. cerevisiae deletion strains, growth OD

Measured: normalized growth

Nc1ccc(C(=O)O)c(O)c1
inactive: locus YAL021C, strain ccr4, stronger effect = lower value 0.972 | locus YAL026C, strain drs2, stronger effect = lower value 1 | locus YAL030W, strain snc1, stronger effect = lower value 1 | locus YBL061C, strain skt5, stronger effect = lower value 0.989 | locus YBR009C, strain hhf1, stronger effect = lower value 1.02 | locus YBR021W, strain FUR4, stronger effect = lower value 1.01 | locus YBR023C, strain chs3, stronger effect = lower value 0.984 | locus YBR171W, strain sec66, stronger effect = lower value 0.98 | locus YBR229C, strain ROT2, stronger effect = lower value 1 | locus YBR231C, strain swc5, stronger effect = lower value 1 | locus YBR279W, strain paf1, stronger effect = lower value 0.996 | locus YCL011C, strain gbp2, stronger effect = lower value 0.991 | locus YCL016C, strain dcc1, stronger effect = lower value 0.965 | locus YCL029C, strain bik1, stronger effect = lower value 0.997 | locus YCL061C, strain MRC1, stronger effect = lower value 0.979 | locus YCL069W, strain vba3, stronger effect = lower value 0.99 | locus YCR088W, strain abp1, stronger effect = lower value 0.997 | locus YDL005C, strain med2, stronger effect = lower value 0.989 | locus YDL035C, strain GPR1, stronger effect = lower value 1.02 | locus YDL040C, strain nat1, stronger effect = lower value 0.99 | locus YDL074C, strain BRE1, stronger effect = lower value 1.01 | locus YDL101C, strain DUN1, stronger effect = lower value 1.01 | locus YDL134C, strain PPH21, stronger effect = lower value 1 | locus YDL185W, strain tfp1, stronger effect = lower value 1 | locus YDL192W, strain arf1, stronger effect = lower value 0.994 | locus YDR001C, strain nth1, stronger effect = lower value 0.989 | locus YDR069C, strain doa4, stronger effect = lower value 1 | locus YDR101C, strain arx1, stronger effect = lower value 1.01 | locus YDR137W, strain rgp1, stronger effect = lower value 0.959 | locus YDR150W, strain NUM1, stronger effect = lower value 1.01 | locus YDR159W, strain sac3, stronger effect = lower value 1.02 | locus YDR162C, strain NBP2, stronger effect = lower value 1.01 | locus YDR195W, strain ref2 0.996 | locus YDR297W, strain sur2, stronger effect = lower value 1.01 | locus YDR318W, strain mcm21, stronger effect = lower value 1.01 | locus YDR334W, strain swr1, stronger effect = lower value 0.98 | locus YDR335W, strain msn5, stronger effect = lower value 0.993 | locus YDR388W, stronger effect = lower value 1 | locus YDR392W, strain spt3, stronger effect = lower value 0.931 | locus YDR502C, strain sam2, stronger effect = lower value 0.998 | locus YEL003W, strain gim4, stronger effect = lower value 1.02 | locus YEL037C, strain rad23, stronger effect = lower value 1 | locus YEL061C, strain CIN8 (second series), stronger effect = lower value 0.994 | locus YEL061C, strain CIN8, stronger effect = lower value 1.01 | locus YER015W, strain faa2, stronger effect = lower value 0.999 | locus YER016W, strain bim1, stronger effect = lower value 1 | locus YER110C, stronger effect = lower value 1 | locus YER111C, strain swi4, stronger effect = lower value 0.984 | locus YER155C, strain BEM2 (second series), stronger effect = lower value 1 | locus YER155C, strain BEM2, stronger effect = lower value 1 | locus YER167W, strain BCK2, stronger effect = lower value 1.01 | locus YFR010W, strain ubp6, stronger effect = lower value 1 | locus YGL078C, strain dbp3, stronger effect = lower value 0.995 | locus YGL086W, strain mad1, stronger effect = lower value 0.997 | locus YGL167C, strain pmr1, stronger effect = lower value 0.992 | locus YGL173C, strain kem1, stronger effect = lower value 0.99 | locus YGL227W, strain vid30, stronger effect = lower value 0.991 | locus YGL240W, strain doc1, stronger effect = lower value 0.997 | locus YGL248W, strain PDE1, stronger effect = lower value 0.999 | locus YGL253W, strain hxk2, stronger effect = lower value 0.978 | locus YGR135W, strain pre9, stronger effect = lower value 0.993 | locus YGR252W, strain gcn5, stronger effect = lower value 0.959 | locus YHR013C, strain ard1, stronger effect = lower value 0.961 | locus YHR027C, strain rpn1, stronger effect = lower value 0.997 | locus YHR030C, strain SLT2, stronger effect = lower value 0.974 and 1.01 and 1.07 | locus YHR079C, strain IRE1 (second series), stronger effect = lower value 1 | locus YHR079C, strain IRE1, stronger effect = lower value 1.02 and 1.04 | locus YHR094C, strain hxt1, stronger effect = lower value 0.997 | locus YHR129C, strain ARP1, stronger effect = lower value 1.01 | locus YHR142W, strain chs7, stronger effect = lower value 0.964 | locus YHR200W, strain rpn10, stronger effect = lower value 0.999 | locus YIL066C, strain RNR3, stronger effect = lower value 1.03 | locus YIL073C, strain SPO22, stronger effect = lower value 1.04 | locus YIL125W, strain kgd1, stronger effect = lower value 1 | locus YIR030C, strain dcg1, stronger effect = lower value 1 | locus YJL092W, strain hpr5, stronger effect = lower value 0.984 | locus YJL095W, strain BCK1 (second series), stronger effect = lower value 0.997 | locus YJL095W, strain BCK1, stronger effect = lower value 0.994 and 1.01 and 1.04 | locus YJL115W, strain asf1, stronger effect = lower value 0.99 | locus YJL129C, strain trk1, stronger effect = lower value 0.968 | locus YJL134W, strain LCB3, stronger effect = lower value 1.01 | locus YJL154C, strain vps35, stronger effect = lower value 0.99 | locus YJL164C, strain tpk1, stronger effect = lower value 1.01 | locus YJL166W, strain qcr8, stronger effect = lower value 0.962 | locus YJL168C, strain set2, stronger effect = lower value 1 | locus YJL187C, strain SWE1 (second series), stronger effect = lower value 1.01 | locus YJL187C, strain SWE1, stronger effect = lower value 0.999 | locus YJR043C, strain POL32, stronger effect = lower value 1.01 | locus YJR066W, strain TOR1, stronger effect = lower value 0.963 and 0.985
